According to PubChem BioAssay AID1159580 (chemical genetic matrix, 2015):
Several values for one entry are separate records, joined by “and”; a condition that tells them apart may be missing. Equal values may be shown once. In all, about 5,500 compounds went through this assay and about 2,000 (36%) were called active. Another 18% or so got no clear call; they are omitted. Cut-off read from the data, not from the text of the source: active = normalized growth mostly below about 0.91 (no sharp cut-off); inconclusive = no clear call, values can overlap the other calls; inactive = mostly above about 0.92. Some of the results follow.

Assay: chemical genetic growth profiling, strain panel (AID 1159580);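 note: tested at 20 µM; growth read once vehicle control cultures reached saturation at 30 °C; 1 = growth at the plate median or of vehicle wells; lower values mean less growth of the strain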
Conditions: growth OD

Measured: normalized growth

COc1ccc(C(=O)O)c(O)c1OC
inactive: S. cerevisiae deletion strains, locus YAL013W, strain DEP1, hits give low values 1.05 | S. cerevisiae deletion strains, locus YBR021W, strain FUR4, hits give low values 1.03 | S. cerevisiae deletion strains, locus YBR229C, strain ROT2, hits give low values 1.02 | S. cerevisiae deletion strains, locus YCL029C, strain bik1, hits give low values 0.992 | S. cerevisiae deletion strains, locus YDL035C, strain GPR1, hits give low values 1.04 | S. cerevisiae deletion strains, locus YDL074C, strain BRE1, hits give low values 1.04 | S. cerevisiae deletion strains, locus YDL101C, strain DUN1, hits give low values 1.01 | S. cerevisiae deletion strains, locus YDL134C, strain PPH21, hits give low values 1.02 | S. cerevisiae deletion strains, locus YDL185W, strain tfp1, hits give low values 0.999 | S. cerevisiae deletion strains, locus YDL192W, strain arf1, hits give low values 0.984 | S. cerevisiae deletion strains, locus YDR101C, strain arx1, hits give low values 0.985 | S. cerevisiae deletion strains, locus YDR150W, strain NUM1, hits give low values 1.01 | S. cerevisiae deletion strains, locus YDR162C, strain NBP2, hits give low values 1.03 | S. cerevisiae deletion strains, locus YDR318W, strain mcm21, hits give low values 0.988 | S. cerevisiae deletion strains, locus YDR388W, hits give low values 0.988 | S. cerevisiae deletion strains, locus YDR502C, strain sam2, hits give low values 0.994 | S. cerevisiae deletion strains, locus YEL061C, strain CIN8, hits give low values 1.01 | S. cerevisiae deletion strains, locus YER110C, hits give low values 0.987 | S. cerevisiae deletion strains, locus YER155C, strain BEM2, hits give low values 1.01 | S. cerevisiae deletion strains, locus YER167W, strain BCK2, hits give low values 1.02 | S. cerevisiae deletion strains, locus YGL078C, strain dbp3, hits give low values 0.999 | S. cerevisiae deletion strains, locus YGL086W, strain mad1, hits give low values 0.994 | S. cerevisiae deletion strains, locus YGL248W, strain PDE1, hits give low values 1.02 | S. cerevisiae deletion strains, locus YGR078C, strain PAC10, hits give low values 1.04 | S. cerevisiae deletion strains, locus YGR135W, strain pre9, hits give low values 1 | S. cerevisiae deletion strains, locus YGR252W, strain gcn5, hits give low values 1.06 | S. cerevisiae deletion strains, locus YHR030C, strain SLT2, hits give low values 1.01 and 1 | S. cerevisiae deletion strains, locus YHR079C, strain IRE1 (second series), hits give low values 0.986 | S. cerevisiae deletion strains, locus YHR079C, strain IRE1, hits give low values 0.996 | S. cerevisiae deletion strains, locus YHR094C, strain hxt1, hits give low values 0.987 | S. cerevisiae deletion strains, locus YHR129C, strain ARP1, hits give low values 1.01 | S. cerevisiae deletion strains, locus YHR200W, strain rpn10, hits give low values 0.997 | S. cerevisiae deletion strains, locus YIL066C, strain RNR3, hits give low values 1.03 | S. cerevisiae deletion strains, locus YIL073C, strain SPO22, hits give low values 1.02 | S. cerevisiae deletion strains, locus YIL125W, strain kgd1, hits give low values 0.988 | S. cerevisiae deletion strains, locus YIR030C, strain dcg1, hits give low values 0.996 | S. cerevisiae deletion strains, locus YJL095W, strain BCK1, hits give low values 1.04 and 1.01 | S. cerevisiae deletion strains, locus YJL134W, strain LCB3, hits give low values 1.01 | S. cerevisiae deletion strains, locus YJL168C, strain set2, hits give low values 0.997 | S. cerevisiae deletion strains, locus YJL187C, strain SWE1 (second series), hits give low values 1.01 | S. cerevisiae deletion strains, locus YJR043C, strain POL32, hits give low values 1.05 | S. cerevisiae deletion strains, locus YJR066W, strain TOR1, hits give low values 0.938 | S. cerevisiae deletion strains, locus YKL009W, strain mrt4, hits give low values 1.01 | S. cerevisiae deletion strains, locus YKL068W, hits give low values 0.989 | S. cerevisiae deletion strains, locus YKL085W, strain MDH1 (second series), hits give low values 0.996 | S. cerevisiae deletion strains, locus YKL085W, strain MDH1, hits give low values 0.996 | S. cerevisiae deletion strains, locus YKL190W, strain CNB1, hits give low values 1.01 | S. cerevisiae deletion strains, locus YKR001C, strain vps1, hits give low values 0.97 | S. cerevisiae deletion strains, locus YLR039C, strain RIC1, hits give low values 1.09 | S. cerevisiae deletion strains, locus YLR058C, strain SHM2, hits give low values 1.01 | S. cerevisiae deletion strains, locus YLR102C, strain apc9, hits give low values 0.996 | S. cerevisiae deletion strains, locus YLR113W, strain HOG1, hits give low values 1 | S. cerevisiae deletion strains, locus YLR262C, strain YPT6, hits give low values 1.12 | S. cerevisiae deletion strains, locus YLR268W, strain sec22, hits give low values 0.996 | S. cerevisiae deletion strains, locus YLR330W, strain CHS5, hits give low values 1.01 | S. cerevisiae deletion strains, locus YLR342W, strain FKS1 (second series), hits give low values 1.01 | S. cerevisiae deletion strains, locus YLR371W, strain rom2, hits give low values 0.981 | S. cerevisiae deletion strains, locus YLR418C, strain cdc73, hits give low values 1.04 | S. cerevisiae deletion strains, locus YML016C, strain PPZ1, hits give low values 1.01 | S. cerevisiae deletion strains, locus YML032C, strain rad52, hits give low values 1 | S. cerevisiae deletion strains, locus YML124C, strain tub3, hits give low values 0.997 | S. cerevisiae deletion strains, locus YMR078C, strain ctf18, hits give low values 0.998 | S. cerevisiae deletion strains, locus YMR223W, strain ubp8, hits give low values 0.996 | S. cerevisiae deletion strains, locus YMR307W, strain GAS1, hits give low values 1.22 | S. cerevisiae deletion strains, locus YNL067W, strain RPL9B, hits give low values 1.02 | S. cerevisiae deletion strains, locus YNL128W, strain TEP1, hits give low values 1.01 | S. cerevisiae deletion strains, locus YNL153C, strain GIM3, hits give low values 1.01 | S. cerevisiae deletion strains, locus YNL183C, strain NPR1, hits give low values 0.938 | S. cerevisiae deletion strains, locus YNL233W, strain BNI4, hits give low values 1.02 | S. cerevisiae deletion strains, locus YNL250W, strain rad50, hits give low values 0.991 | S. cerevisiae deletion strains, locus YNL271C, strain bni1, hits give low values 0.995 | S. cerevisiae deletion strains, locus YNL298W, strain CLA4, hits give low values 1.01 | S. cerevisiae deletion strains, locus YNL307C, strain MCK1, hits give low values 0.988 | S. cerevisiae deletion strains, locus YNR052C, strain pop2, hits give low values 0.981 | S. cerevisiae deletion strains, locus YOL012C, strain htz1 0.918 | S. cerevisiae deletion strains, locus YOL147C, strain pex11, hits give low values 0.988 | S. cerevisiae deletion strains, locus YOR061W, strain CKA2, hits give low values 1.01 | S. cerevisiae deletion strains, locus YOR069W, strain VPS5, hits give low values 1.01 | S. cerevisiae deletion strains, locus YOR136W, strain idh2, hits give low values 0.991 | S. cerevisiae deletion strains, locus YOR144C, strain elg1, hits give low values 0.991 | S. cerevisiae deletion strains, locus YOR184W, strain ser1, hits give low values 0.998 | S. cerevisiae deletion strains, locus YOR231W, strain MKK1, hits give low values 1 | S. cerevisiae deletion strains, locus YOR316C, strain cot1, hits give low values 0.992 | S. cerevisiae deletion strains, locus YPL256C, strain CLN2, hits give low values 1.02 | S. cerevisiae deletion strains, locus YPR119W, strain clb2, hits give low values 0.993 | S. cerevisiae deletion strains, locus YPR141C, strain kar3, hits give low values 0.989 | S. cerevisiae deletion strains, locus YPR163C, strain tif3, hits give low values 0.984 | S. cerevisiae deletion strains, locus YPR167C, strain met16, hits give low values 0.99 | S. cerevisiae deletion strains, strain wtn01, hits give low values 0.983 | S. cerevisiae strains, strain wild type, hits give low values 1.01
